The panel holds about 83,000 compounds, 20% with a hit somewhere; the sample as a whole holds those more often.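 Percent growth is the endpoint: 0 to 100 indicates growth inhibition (40 means 60% inhibition), 0 means no net growth, and negative values indicate cell death.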 Values without a mark were called inactive. Activity calls are given as the source filed them. The calls were made as follows: active = growth percent below 10; inactive = the rest.

This passage reports growth results from PubChem BioAssay (NCI).

What all share (experiment): NCI-60 one-dose screen, 48 h (100 = growth as untreated, 0 = no growth, -100 = all killed)
Assay [1] concerns MOLT-4 leukemia.
Assay [2] relates to SR leukemia. To be noted: 10 µM unless noted.
In assay [3] the test system is RPMI-8226 leukemia.
Assay [4] deals with OVCAR-8 ovarian.
Assay [5] has as its system OVCAR-5 ovarian.
Assay [6] deals with OVCAR-4 ovarian. To be noted: 10 µM unless noted.
In assay [7] the test system is SK-OV-3 ovarian.
Assay [8] has as its system IGROV1 ovarian.
Assay [9] has as its system OVCAR-3 ovarian.
Assay [10] concerns HS 578T breast.
In assay [11] the test system is NCI/ADR-RES ovarian.
The test system of assay [12] is T-47D breast.
Assay [13] has as its system BT-549 breast.
Assay [14] relates to MDA-MB-435 melanoma.
Assay [15] concerns SW-620 colon.
The subject of assay [16] is MCF7 breast.
Assay [17] deals with HCT-116 colon.
The subject of assay [18] is HCC-2998 colon.
Assay [19] deals with KM12 colon. To be noted: 10 µM unless noted.

Regarding `C[C@]12CCc3sc(Nc4ccc(F)cc4F)nc3C1=CC[C@@H]1[C@@H]2CC[C@]2(C)C(=O)CC[C@@H]12`, the growth was 3.63% (active) in assay [1] (10 µM unless noted); 0.71% (active) in assay [2]; -20.8% (active) in [3] (10 µM unless noted); 45.2% in [4] (10 µM unless noted); 91.8% in [5] (10 µM unless noted); 66.7% in [6]. Also, the growth is 84.1% in [7] (10 µM unless noted); 62.1% in [8] (10 µM unless noted); -4.15% (active) in assay [9] (10 µM unless noted); 55.3% in assay [10] (10 µM unless noted); 67.6% in [11] (10 µM unless noted); 48.9% in [12] (10 µM unless noted). Moreover, the growth is 59.6% in assay [13] (10 µM unless noted); 51.5% in assay [14] (10 µM unless noted); 7.16% (active) in assay [15] (10 µM unless noted); 14.6% in assay [16] (10 µM unless noted); -23.3% (active) in assay [17] (10 µM unless noted); 71.6% in [18] (10 µM unless noted). Also, the growth in assay [19] is 57.1%.

On to `CC(=O)OCC1OC([S-])C(OC(C)=O)C(OC(C)=O)C1OC(C)=O.[Au+].c1ccc(CN2[CH-]N(Cc3ccccc3)C(c3ccccc3)=C2c2ccccc2)cc1`, for which the growth in [1] (4.75 µM) was 3.9% (active); in [1] (10 µM) it was 13.5%; in [3] (4.75 µM), -20.5% (active); in [3] (10 µM) it was -4.74% (active); in [4] (4.75 µM), 3.93% (active); in [4] (10 µM) it was 22.3%. For the same molecule, the growth in assay [5] (4.75 µM) is 24.2%; in assay [5] (10 µM), 72.2%; in assay [7] (4.75 µM), -13.2% (active); in assay [7] (10 µM) it was 70.4%; in [8] (4.75 µM), -33.7% (active); in [8] (10 µM), -67.2% (active). In addition, the growth in assay [9] (4.75 µM) was -44.3% (active); in assay [9] (10 µM), -95.7% (active); in [10] (4.75 µM) it was 10%; in assay [10] (10 µM), 28.5%; in assay [11] (4.75 µM) it was 53.3%; in assay [11] (10 µM) it was 66.5%. Besides, the growth in assay [12] (4.75 µM) was -20.3% (active); in [12] (10 µM) it was -52.1% (active); in assay [13] (4.75 µM) it was 7.95% (active); in assay [13] (10 µM), 12.6%; in [14] (4.75 µM), 4.71% (active); in assay [14] (10 µM), 29.4%. Also, the growth in assay [15] (4.75 µM) is -33% (active); in assay [15] (10 µM) it was -17.6% (active); in assay [16] (4.75 µM), 0.0903% (active); in assay [16] (10 µM) it was -66.1% (active); in assay [17] (4.75 µM), -5.84% (active); in [17] (10 µM), -16.6% (active). For the same molecule, the growth is 16.7% in assay [18] (4.75 µM) and -62.8% (active) in [18] (10 µM).

Regarding `CC[C@H](C)[C@H](NC(=O)[C@H]1CCCCN1C)C(=O)N(C)[C@H](C[C@@H](OC(C)=O)c1nc(C(=O)N[C@@H](Cc2ccccc2)C[C@H](C)C(=O)O)cs1)C(C)C`, the growth is 12.8% in assay [1] (10 µM unless noted); 2.65% (active) in [2]; 34.1% in assay [3] (10 µM unless noted); 21% in assay [4] (10 µM unless noted); 57.7% in assay [5] (10 µM unless noted); 52.6% in [6]. Moreover, the growth was 12.3% in assay [7] (10 µM unless noted); 30.2% in assay [8] (10 µM unless noted); -4.44% (active) in assay [9] (10 µM unless noted); 25.3% in assay [10] (10 µM unless noted); 12.2% in [11] (10 µM unless noted); 70.5% in [12] (10 µM unless noted). Further, the growth in assay [13] (10 µM unless noted) is -37.2% (active); in [14] (10 µM unless noted), -10.9% (active); in [15] (10 µM unless noted), 35.2%; in assay [16] (10 µM unless noted), 14.6%; in assay [17] (10 µM unless noted) it was 5.71% (active); in assay [18] (10 µM unless noted) it was 13.7%.

As for `CCCCOCCOP(=O)(OCCOCCCC)OCCOCCCC`, the growth in [1] (10 µM unless noted) was 92.3%; in assay [2] it was 98.9%; in assay [3] (10 µM unless noted), 115%; in assay [4] (10 µM unless noted), 107%; in assay [5] (10 µM unless noted) it was 105%; in assay [6], 114%. The growth is 101% in [7] (10 µM unless noted); 119% in assay [8] (10 µM unless noted); 118% in assay [9] (10 µM unless noted); 95.5% in [10] (10 µM unless noted); 99.7% in [11] (10 µM unless noted); 96.2% in assay [12] (10 µM unless noted). Besides, the growth was 114% in assay [13] (10 µM unless noted); 101% in [14] (10 µM unless noted); 93.3% in [15] (10 µM unless noted); 105% in assay [16] (10 µM unless noted); 115% in assay [17] (10 µM unless noted); 102% in [18] (10 µM unless noted). Also, the growth in assay [19] is 120%.

For `C/C(=C\c1ccn(-c2ccc(N)cc2F)n1)[C@@H]1C[C@@H]2O[C@]2(C)CCC[C@H](C)[C@H](O)[C@@H](C)C(=O)C(C)(C)[C@@H](O)CC(=O)O1`, the growth in [1] (10 µM unless noted) is 10.6%; in assay [2] it was 13.8%; in assay [3] (10 µM unless noted), 7.57% (active); in [4] (10 µM unless noted), 18.7%; in assay [5] (10 µM unless noted), 23.5%; in assay [6] it was 61.1%. For the same molecule, the growth was 33.9% in assay [7] (10 µM unless noted); 34.8% in [8] (10 µM unless noted); -4.43% (active) in assay [9] (10 µM unless noted); -1.48% (active) in [10] (10 µM unless noted); -11.9% (active) in assay [11] (10 µM unless noted); 35.5% in assay [12] (10 µM unless noted). Besides, the growth in [13] (10 µM unless noted) was 19.7%; in assay [14] (10 µM unless noted), -30% (active); in [15] (10 µM unless noted), 35.1%; in assay [16] (10 µM unless noted), 16.7%; in assay [17] (10 µM unless noted) it was 12.2%; in assay [18] (10 µM unless noted), -15% (active). The growth in assay [19] is 10.2%.

For `N[C@@H](CCC(=O)CCl)C(=O)O`, the growth in assay [1] (10 µM unless noted) is 99.9% [20 µM]; in [2] it was 71.3% [20 µM]; in [3] (10 µM unless noted), 111% [20 µM]; in assay [4] (10 µM unless noted) it was 108% [20 µM]; in assay [5] (10 µM unless noted) it was 98% [20 µM]; in [6] it was 112% [20 µM]. Besides, the growth in assay [7] (10 µM unless noted) is 108% [20 µM]; in [8] (10 µM unless noted) it was 99.5% [20 µM]; in assay [9] (10 µM unless noted) it was 110% [20 µM]; in [10] (10 µM unless noted), 109% [20 µM]; in assay [11] (10 µM unless noted), 104% [20 µM]; in assay [12] (10 µM unless noted), 93% [20 µM]. Further, the growth in assay [13] (10 µM unless noted) was 108% [20 µM]; in assay [14] (10 µM unless noted) it was 103% [20 µM]; in assay [15] (10 µM unless noted), 97.9% [20 µM]; in assay [16] (10 µM unless noted) it was 87.9% [20 µM]; in assay [17] (10 µM unless noted), 104% [20 µM]; in assay [18] (10 µM unless noted), 111% [20 µM]. In addition, the growth in assay [19] is 100% [20 µM].
